# Measured values taken from PMC7862700, “An all-to-all approach to the identification of sequence-specific readers for epigenetic DNA modifications on cytosine”.
# Legend:
# Assay in all cases: DAPPL (digital affinity profiling via proximity ligation, sequencing); 10 mM Tris-HCl pH 7.5, 50 mM NaCl, 1 mM DTT, 4% glycerol, room temperature, 30 min; GST-TFs on glutathione beads, 16-mer random dsDNA library, 0.1% formaldehyde crosslink after washing; high values mean tight binding
# Settings in all cases: protein: recombinant; tags: N-terminal GST; dsDNA, one strand shown
# ERF = target: T1, ERF (Homo sapiens, UniProt P50548 1-548)
# T1 sequence: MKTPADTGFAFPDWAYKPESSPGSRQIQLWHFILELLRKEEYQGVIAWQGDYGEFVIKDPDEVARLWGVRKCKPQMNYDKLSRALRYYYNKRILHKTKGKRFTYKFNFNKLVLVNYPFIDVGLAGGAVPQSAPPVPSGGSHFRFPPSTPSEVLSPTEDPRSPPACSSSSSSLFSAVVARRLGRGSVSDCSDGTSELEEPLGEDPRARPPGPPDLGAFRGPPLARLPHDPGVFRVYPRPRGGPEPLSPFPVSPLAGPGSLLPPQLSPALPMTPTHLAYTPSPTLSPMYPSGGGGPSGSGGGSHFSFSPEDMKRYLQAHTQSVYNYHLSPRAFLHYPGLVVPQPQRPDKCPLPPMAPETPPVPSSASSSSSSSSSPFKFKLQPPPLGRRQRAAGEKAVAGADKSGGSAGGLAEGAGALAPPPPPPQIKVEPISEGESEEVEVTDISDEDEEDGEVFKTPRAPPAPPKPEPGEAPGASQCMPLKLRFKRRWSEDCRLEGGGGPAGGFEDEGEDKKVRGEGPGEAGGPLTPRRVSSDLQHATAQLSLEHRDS
# Procedure, shortened: (§1)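 After expression in yeast as GST fusions, human transcription factors were bound to glutathione beads, DNA-barcoded and mixed with a tag-only sample. The pools were incubated with 200 nmole of a 16-mer random double-stranded DNA library in Tris/NaCl/DTT/glycerol buffer (30 min, room temperature), washed and crosslinked with 0.1% formaldehyde. Proximity ligation with BsaI/T4 ligase ran for 1 h at 37 °C, before PCR amplification and sequencing on an Illumina NextSeq500. Binding signal is a hexamer's read frequency for a factor divided by its frequency for the tag-only sample.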
# ETV3L = target: T2, ETV3L (Homo sapiens, UniProt Q6ZN32 1-361)
# T2 sequence: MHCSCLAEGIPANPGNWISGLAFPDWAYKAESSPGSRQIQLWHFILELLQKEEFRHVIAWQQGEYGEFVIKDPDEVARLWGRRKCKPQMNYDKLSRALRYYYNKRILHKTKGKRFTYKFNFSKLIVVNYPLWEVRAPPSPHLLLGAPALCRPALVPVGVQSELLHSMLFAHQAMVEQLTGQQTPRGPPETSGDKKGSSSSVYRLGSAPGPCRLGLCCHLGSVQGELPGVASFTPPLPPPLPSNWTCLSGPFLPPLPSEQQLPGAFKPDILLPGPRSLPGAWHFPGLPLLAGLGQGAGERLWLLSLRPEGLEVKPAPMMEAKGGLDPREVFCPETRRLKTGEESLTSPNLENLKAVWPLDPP
# Procedure, shortened: as §1
# ETS2 = target: T3, ETS2 (Homo sapiens, UniProt P15036 1-469)
# T3 sequence: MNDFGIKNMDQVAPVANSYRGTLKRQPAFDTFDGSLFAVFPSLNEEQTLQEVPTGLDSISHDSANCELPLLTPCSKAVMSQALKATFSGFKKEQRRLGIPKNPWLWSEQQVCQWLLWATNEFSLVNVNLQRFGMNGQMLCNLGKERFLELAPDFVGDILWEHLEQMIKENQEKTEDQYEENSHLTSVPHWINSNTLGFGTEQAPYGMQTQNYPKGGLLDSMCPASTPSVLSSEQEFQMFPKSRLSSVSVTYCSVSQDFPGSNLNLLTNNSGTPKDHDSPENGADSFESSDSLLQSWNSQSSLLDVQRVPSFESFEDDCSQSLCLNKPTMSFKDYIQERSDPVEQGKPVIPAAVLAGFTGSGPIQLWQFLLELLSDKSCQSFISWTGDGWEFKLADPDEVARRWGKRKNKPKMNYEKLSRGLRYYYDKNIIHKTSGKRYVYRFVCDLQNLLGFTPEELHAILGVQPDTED
# Procedure, shortened: as §1
# SPDEF = target: T4, SPDEF (Homo sapiens, UniProt O95238 1-335)
# T4 sequence: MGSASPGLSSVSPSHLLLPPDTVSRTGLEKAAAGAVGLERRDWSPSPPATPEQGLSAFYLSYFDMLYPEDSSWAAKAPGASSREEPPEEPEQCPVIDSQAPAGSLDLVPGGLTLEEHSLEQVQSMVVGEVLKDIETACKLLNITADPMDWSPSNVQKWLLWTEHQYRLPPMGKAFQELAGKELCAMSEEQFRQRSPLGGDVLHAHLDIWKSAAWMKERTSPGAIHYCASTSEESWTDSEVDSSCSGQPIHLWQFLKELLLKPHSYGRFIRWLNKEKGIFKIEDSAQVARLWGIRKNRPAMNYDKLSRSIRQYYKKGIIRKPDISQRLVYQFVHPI
# Procedure, shortened: as §1
# ETV7 = target: T5, ETV7 (Homo sapiens, UniProt Q9Y603 1-341)
# T5 sequence: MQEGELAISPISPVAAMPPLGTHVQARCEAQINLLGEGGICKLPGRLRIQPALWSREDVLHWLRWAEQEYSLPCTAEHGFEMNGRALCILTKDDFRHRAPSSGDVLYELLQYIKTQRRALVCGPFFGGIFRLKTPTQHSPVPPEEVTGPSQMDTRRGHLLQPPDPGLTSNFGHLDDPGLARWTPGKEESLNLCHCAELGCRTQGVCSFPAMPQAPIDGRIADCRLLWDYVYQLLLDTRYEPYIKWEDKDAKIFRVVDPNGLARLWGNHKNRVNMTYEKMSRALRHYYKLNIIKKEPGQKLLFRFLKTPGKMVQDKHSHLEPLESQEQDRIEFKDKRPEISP
# Procedure, shortened: as §1
# ETV3 = target: T6, ETV3 (Homo sapiens, UniProt P41162-2 1-143)
# T6 sequence: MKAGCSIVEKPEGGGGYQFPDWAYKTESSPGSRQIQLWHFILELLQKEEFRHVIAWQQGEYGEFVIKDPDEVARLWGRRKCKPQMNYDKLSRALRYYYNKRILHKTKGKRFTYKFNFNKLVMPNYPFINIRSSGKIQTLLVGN
# Procedure, shortened: as §1
# ETV6 = ETV6 (Homo sapiens, UniProt P41212 1-452)
# Chain of ETV6 (P41212 whole entry): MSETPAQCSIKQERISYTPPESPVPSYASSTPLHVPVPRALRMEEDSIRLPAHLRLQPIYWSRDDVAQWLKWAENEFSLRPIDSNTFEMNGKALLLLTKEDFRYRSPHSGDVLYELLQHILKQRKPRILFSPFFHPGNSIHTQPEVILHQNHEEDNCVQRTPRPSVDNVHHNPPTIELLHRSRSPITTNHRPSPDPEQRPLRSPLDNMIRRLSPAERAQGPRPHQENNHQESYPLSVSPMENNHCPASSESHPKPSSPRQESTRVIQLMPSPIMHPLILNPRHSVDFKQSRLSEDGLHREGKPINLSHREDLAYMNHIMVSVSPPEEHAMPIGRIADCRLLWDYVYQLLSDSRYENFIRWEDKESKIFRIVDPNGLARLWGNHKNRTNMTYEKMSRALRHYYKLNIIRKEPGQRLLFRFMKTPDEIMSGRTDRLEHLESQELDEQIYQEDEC
# Procedure, shortened: as §1
# ELF5 = target: T7, ELF5 (Homo sapiens, UniProt Q9UKW6-2 1-255)
# T7 sequence: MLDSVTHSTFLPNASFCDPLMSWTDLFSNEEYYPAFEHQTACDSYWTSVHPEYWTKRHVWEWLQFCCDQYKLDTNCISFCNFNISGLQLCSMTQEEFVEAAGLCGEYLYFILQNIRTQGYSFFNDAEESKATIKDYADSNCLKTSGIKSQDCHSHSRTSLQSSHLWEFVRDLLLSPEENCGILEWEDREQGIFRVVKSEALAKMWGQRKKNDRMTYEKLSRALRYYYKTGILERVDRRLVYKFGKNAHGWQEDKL
# Procedure, shortened: as §1
Sequence,binding signal (ERF),binding signal (ETV3L),binding signal (ETS2),binding signal (SPDEF),binding signal (ETV7),binding signal (ETV3),binding signal (ETV6),binding signal (ELF5)
GGCCTC,"1.12 fold enrichment (6-mer frequency, TF over GST control)","1.12 fold enrichment (6-mer frequency, TF over GST control)","1.09 fold enrichment (6-mer frequency, TF over GST control)","1.08 fold enrichment (6-mer frequency, TF over GST control)","1.05 fold enrichment (6-mer frequency, TF over GST control)","1.1 fold enrichment (6-mer frequency, TF over GST control)","1.09 fold enrichment (6-mer frequency, TF over GST control)",
CGGCTT,"1.27 fold enrichment (6-mer frequency, TF over GST control)","1.1 fold enrichment (6-mer frequency, TF over GST control)","1.21 fold enrichment (6-mer frequency, TF over GST control)","1.33 fold enrichment (6-mer frequency, TF over GST control)",,"1.15 fold enrichment (6-mer frequency, TF over GST control)","1.16 fold enrichment (6-mer frequency, TF over GST control)","1.19 fold enrichment (6-mer frequency, TF over GST control)"
CTCCAG,"1.2 fold enrichment (6-mer frequency, TF over GST control)","1.2 fold enrichment (6-mer frequency, TF over GST control)","1.19 fold enrichment (6-mer frequency, TF over GST control)","1.16 fold enrichment (6-mer frequency, TF over GST control)",,"1.23 fold enrichment (6-mer frequency, TF over GST control)",,"1.15 fold enrichment (6-mer frequency, TF over GST control)"
CTCGGT,"1.14 fold enrichment (6-mer frequency, TF over GST control)","1.12 fold enrichment (6-mer frequency, TF over GST control)","1.11 fold enrichment (6-mer frequency, TF over GST control)","1.02 fold enrichment (6-mer frequency, TF over GST control)","1.05 fold enrichment (6-mer frequency, TF over GST control)",,"1.08 fold enrichment (6-mer frequency, TF over GST control)",
CTCAGA,"1.21 fold enrichment (6-mer frequency, TF over GST control)","1.06 fold enrichment (6-mer frequency, TF over GST control)","1.02 fold enrichment (6-mer frequency, TF over GST control)","1.11 fold enrichment (6-mer frequency, TF over GST control)",,"1.01 fold enrichment (6-mer frequency, TF over GST control)","1.13 fold enrichment (6-mer frequency, TF over GST control)","1.03 fold enrichment (6-mer frequency, TF over GST control)"
GCATTC,"1.16 fold enrichment (6-mer frequency, TF over GST control)","1.07 fold enrichment (6-mer frequency, TF over GST control)","1.08 fold enrichment (6-mer frequency, TF over GST control)","1.1 fold enrichment (6-mer frequency, TF over GST control)",,"1.17 fold enrichment (6-mer frequency, TF over GST control)","1.19 fold enrichment (6-mer frequency, TF over GST control)","1.06 fold enrichment (6-mer frequency, TF over GST control)"
CCACAA,"1.24 fold enrichment (6-mer frequency, TF over GST control)","1.26 fold enrichment (6-mer frequency, TF over GST control)","1.23 fold enrichment (6-mer frequency, TF over GST control)","1.14 fold enrichment (6-mer frequency, TF over GST control)",,"1.12 fold enrichment (6-mer frequency, TF over GST control)","1.18 fold enrichment (6-mer frequency, TF over GST control)","1.18 fold enrichment (6-mer frequency, TF over GST control)"
CTGTGC,"1.12 fold enrichment (6-mer frequency, TF over GST control)","1.13 fold enrichment (6-mer frequency, TF over GST control)","1.18 fold enrichment (6-mer frequency, TF over GST control)","1.12 fold enrichment (6-mer frequency, TF over GST control)",,"1.19 fold enrichment (6-mer frequency, TF over GST control)","1.22 fold enrichment (6-mer frequency, TF over GST control)","1 fold enrichment (6-mer frequency, TF over GST control)"
CACAAT,"1.18 fold enrichment (6-mer frequency, TF over GST control)","1.08 fold enrichment (6-mer frequency, TF over GST control)","1.13 fold enrichment (6-mer frequency, TF over GST control)","1.07 fold enrichment (6-mer frequency, TF over GST control)",,"1.12 fold enrichment (6-mer frequency, TF over GST control)","1.09 fold enrichment (6-mer frequency, TF over GST control)","1.06 fold enrichment (6-mer frequency, TF over GST control)"
CGAAAA,"1.17 fold enrichment (6-mer frequency, TF over GST control)","1.09 fold enrichment (6-mer frequency, TF over GST control)","1.08 fold enrichment (6-mer frequency, TF over GST control)","1.02 fold enrichment (6-mer frequency, TF over GST control)","1.17 fold enrichment (6-mer frequency, TF over GST control)",,"1.08 fold enrichment (6-mer frequency, TF over GST control)",
